The list is not random: actives were taken first. Their share in the collection is about 1.5%.
BRCA1 expr up: qHTS Assay to Identify Small Molecule Activators of BRCA1 Expression; MCF7-BRCA1-FFLuc reporter, luminescence, 48 h; response scale: scaled: vehicle 0%, 10 µM genistein 100%; Potency, µM (highest dose often 46.1 µM), for inactives: top-dose activation, hits mostly activators; hit rate 1.1% among 380,000; AID 624202, 2012; further: potency means the concentration at half of the fitted maximal effect; nearly all actives have a fitted effect of over 80% in size
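Luminescence from a BRCA1-driven firefly luciferase in MCF7 cells was read after 48 h compound exposure at 37 C. Data normalized against DMSO and a 10microM genistein activation control, then curve-fitted across the titration.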
TCR activator: Activators of T cell receptors: qHTS campaign; primary human leukocytes, anti-CD3, IL-2 HTRF, 48 h; 330,000 tested, under 10 active; AID 504894, 2011; Potency, µM (highest dose often 9.22 µM), for inactives: at the top dose activation of IL-2 secretion, hits mostly activators; further: % of control where 0% means no effect
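HTRF read-out of IL-2 secretion: europium cryptate donor excited at 320nm, d2 acceptor emission at 665nm. Cells were primary human leukocytes incubated 48 hr with compounds and a-CD3 beads, supplying TCR signal only.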
PINK1 modulator: A Quantitative High throughput Screen to Identify Chemical Modulators of PINK1 Expression; PINK1 immunofluorescence, high-content cytometry, 24 h; Potency, µM (series often up to 76.6 µM), inactives show top-dose activation (PINK1 increase), hits mostly activators; hit rate 0.2% among 410,000; active means well fitted activation curve with a large enough effect; cell line not stated here; further: potency means the concentration at half of the fitted maximal effect; % of control where 0% means no effect; nearly all actives have a fitted effect of over 65% in size
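PINK1 protein, normally rapidly degraded, was detected by immunofluorescence after 24 hour compound treatment of a stable cell line. Titration data (5 concentrations) came from laser-scanning cytometry, with CCCP-treated wells as controls.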
Akt phos inh: HTS Assay for Inhibitors of Akt Phophorylation: Primary Screen. Neuro2A IGF-stimulated pAkt S473 HTRF, 20 min; hits give low values. activity change, % for hits at 50 µM. hit rate 0.32% among 360,000; in the data active means activity change below about -80%; further: on the % scale 0 is the no-effect control and ±100 the full control effect
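Neuro2A cells (4,500/well, DMEM with 0.5% FBS) were treated with compound at a single 50 µM final concentration, stimulated with 6 nM IGF for 20 min at 37 °C, and lysed. Phospho-Akt Ser473 was read by HTRF as 665/615 ratio ×10^4.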
* = called active by the depositor; i = inactive; u = inconclusive; x = no result given; [ ] = another dose, or the depositor's remark. Unless noted, the call rests on the fitted dose curve; in most records, active means well fitted curve in the direction sought with a large enough effect; inconclusive means small, poorly fitted or top-dose-only effect, or another doubt; inactive means no such curve, though single readings can be large; an effect the other way counts as inactive or inconclusive.

SMILES	BRCA1 expr up	TCR activator	PINK1 modulator	Akt phos inh
Cc1ccc(SCC(=O)NCCSC(C)(C)C)cc1	8.9µM*	-4%	2%	i
CCN(CC)C1CCN(C(=O)c2cnn(-c3ncc4c(n3)-c3ccccc3CCC4)c2COC)C1 (centres undefined)	x	x	0%	x
COc1ccc2[nH]c(C(=O)Nc3ccc(C)c(F)c3)cc2c1	3.5µM*	1%	1%	i
CC(C)CCn1nnnc1C(C(C)C)N1CCC(C(N)=O)CC1 (centres undefined)	7%	3%[46.1 µM]	1%	-100%*
CCC(=O)c1ccc(-c2ccccc2)cc1	13µM*	1%[46.1 µM]	3%	i
COc1ccc(-n2cc(C(=O)c3cc(Cl)ccc3O)cc(C#N)c2=O)cc1	-2%	0%	u	i
Cc1cc(-c2ccnc(-n3ncc(C(=O)NCc4cccnc4)c3C3CC3)n2)c(C)s1	x	x	1%	x
COc1ccc2cc(C(=O)N3CCN(C)CC3)[nH]c2c1	79%	-26%	1%	i
O=C(NCCSc1ccccc1)c1cccnc1	14µM*	-1%	-2%[38.3 µM]	i
O=C(NNC(=S)NC(=O)c1ccccc1[N+](=O)[O-])c1ccccc1O	6%	3%	28µM*	i
C(=C\c1ccnc2ccccc12)/c1cc2c3c(c1)CCCN3CCC2	-39%	x	0%	x
CCc1cc(C(=O)NCc2ccccc2)no1	x	x	3%	x
Cc1c(C(=O)NCCCc2ccncc2)cnn1-c1nccc(-c2ccccc2F)n1	x	x	-1%	x
O=C(CSc1nc2c([nH]c3ccccc32)c(=O)n1-c1ccccc1)N1CCCCCC1	x	x	1%	x
N#CCC(=O)N/N=C\c1cc(Br)ccc1OC/C=C/c1ccccc1	8.9µM*	9%	13%	i
Cc1c(C(=O)N(CCO)C(C)C)cnn1-c1ncc2c(n1)-c1ccccc1CCC2	x	x	0%	x
COc1ccc(C(=O)N2CCCC(c3nc(-c4ccc(C)o4)no3)C2)cc1OC (centres undefined)	2%	-2%	1%	i
COc1cc(OC)c(/C=C/c2c3ccccc3cc[n+]2C)c(OC)c1	-62%	x	u	x
Nc1c(-c2ccc(Cl)cc2)cnn1-c1ccccc1	u	5%	9%	i
Cc1cc(OCc2nc(-c3cccs3)no2)cc(C)c1Cl	33%	7%	25%	i
O=C(CSc1nnc(CNC(=O)c2c(F)cccc2Cl)o1)NCc1ccc2c(c1)OCO2	-2%	2%	2%	-107%*
O=C(COc1ccc(F)cc1)N1CCC(c2ccccc2)C1 (centres undefined)	u	3%[46.1 µM]	0%	i
Cc1ccc(OCc2cc(C(=O)NC(C)Cc3cccnc3)no2)cc1C (centres undefined)	90%	-2%	-1%	i
Cn1c(CCNC(=O)C2CC23CCN(C(=O)C2=CCCC2)CC3)nc2ccccc21 (centres undefined)	x	x	0%	x
COc1cc(CNC(=O)C2CC2)ccc1OCc1ccccc1	13µM*	0%	u	i
SMILES	BRCA1 expr up	TCR activator	PINK1 modulator	Akt phos inh
Cc1cc(NCCCn2ccnc2)n2nc(C)c(-c3ccccc3)c2n1	51%	-1%	-3%[38.3 µM]	i
CN1C(=O)/C(=C\c2ccc(N(C)C)cc2)OC1=S	21%	1%	32µM*	i
CN(C)S(=O)(=O)Oc1ccsc1C(=O)Nc1ccc(Cl)c(Cl)c1	-39%	-4%	4%	i
O=C(OCC(=O)N1CCN(c2ccccc2)CC1)c1ccccc1[N+](=O)[O-]	13µM*	2%	2%	i
COc1ccccc1-n1cc(C(=O)NCC(=O)N2CCN(c3ccccc3)CC2)c2ccccc2c1=O	13µM*	1%	3%[38.3 µM]	i
Cc1ccc(-c2cc(C(=O)NCc3ccccn3)no2)cc1	11µM*	1%	-4%[38.3 µM]	i
COc1ccc(-c2c(C(C)=O)c(C)nc3sc4c(c23)NC(c2ccccc2)NC4=O)cc1 (centres undefined)	-16%	12%	14%	-85%*
CCn1nc(C(=O)OCC(=O)Nc2nc(-c3ccc(OC)cc3)cs2)c2ccccc2c1=O	6.3µM*	0%[46.1 µM]	0%	i
CCCCCCCCCC[n+]1cccc2cc(Cl)ccc21	-71%	x	u	x
